This note sets out measurements from the antibiotic and cytotoxicity screens of Wong et al. (2023).

Molecules are shown by their SMILES. About 3,300 (8.5%) of roughly 39,000 compounds were called active. This is one part of a sample in which actives are shown more often than they occur.

This test has as its system HepG2. The test is described as follows: cytotoxicity call (relative viability < 0.9). The settings on record: 10 µM.
On to `C[C@@H]1CN([C@@H](C)CO)C(=O)c2c(c3ccccc3n2C)-c2ccccc2CO[C@H]1CN(C)Cc1cccc(C(F)(F)F)c1`, for which the cytotoxicity call was “inactive”.

For `COc1cc2ccc(=O)oc2c(O[C@H]2O[C@@H](CO)[C@@H](O)[C@@H](O)[C@@H]2O)c1O`, the cytotoxicity call is “inactive”.

With `C[C@H]1CCCCO[C@H](CN(C)Cc2ccc(Cl)c(Cl)c2)[C@@H](C)CN([C@@H](C)CO)C(=O)c2cc(NC(=O)Nc3ccccc3)ccc2O1`, the cytotoxicity call is “inactive”.

Consider `C[C@@H]1CN([C@@H](C)CO)S(=O)(=O)c2ccc(Br)cc2O[C@@H]1CN(C)C(=O)c1ccncc1`, for which the cytotoxicity call is “inactive”.

In the case of `NC[C@@](O)(c1ccc(Cl)cc1)c1ccc(-c2cn[nH]c2)cc1`, the cytotoxicity call is “active”.

On to `COc1ccc(NC(=O)Nc2ccc3c(c2)C(=O)N([C@@H](C)CO)C[C@@H](C)[C@H](CN(C)Cc2ccccc2)OCCCC[C@@H](C)O3)cc1`, for which the cytotoxicity call was “inactive”.

On to `C[C@@H]1CN([C@@H](C)CO)C(=O)c2c(c3ccccc3n2C)-c2ccccc2CO[C@H]1CN(C)Cc1ccc2c(c1)OCCN2C`, for which the cytotoxicity call is “active”.

On to `Cc1n[nH]c(N/N=C/c2ccccn2)nc1=O`, for which the cytotoxicity call was “active”.

`C[C@@H]1CN([C@@H](C)CO)C(=O)c2cc(NS(=O)(=O)c3cn(C)cn3)ccc2O[C@@H](C)CCCCO[C@H]1CN(C)C(=O)Nc1cccc2ccccc12`: the cytotoxicity call is “inactive”.

Take `C[C@H]1CN([C@@H](C)CO)C(=O)Cc2cc(NS(=O)(=O)c3ccc(F)cc3)ccc2O[C@@H]1CN(C)Cc1ccncc1`: the cytotoxicity call is “inactive”.

For `COc1ccc(NC(=O)N(C)C[C@@H]2Oc3ccc(NS(=O)(=O)c4cn(C)cn4)cc3C(=O)N([C@H](C)CO)C[C@H]2C)cc1`, the cytotoxicity call was “inactive”.

In the case of `CC(=O)Nc1ccc(OC(C)=O)cc1`, the cytotoxicity call is “inactive”.

On to `Cc1noc(C)c1NC(=O)Nc1cccc2c1O[C@@H](CN(C)Cc1ccc(Cl)c(Cl)c1)[C@@H](C)CN([C@@H](C)CO)C2=O`, for which the cytotoxicity call was “inactive”.

As for `C[C@@H]1CN([C@@H](C)CO)C(=O)c2cccc(NC(=O)c3cnccn3)c2O[C@@H]1CN(C)S(C)(=O)=O`, the cytotoxicity call was “inactive”.

Turning to `O=C(O)COCC(=O)NCc1ccco1`, the cytotoxicity call is “inactive”.

As for `C[C@@H]1CN([C@@H](C)CO)C(=O)Cc2cc(NC(=O)Cn3cnnn3)ccc2O[C@@H]1CN(C)Cc1ccc(Oc2ccccc2)cc1`, the cytotoxicity call was “inactive”.

As for `O=C(O)CNC(=O)c1cc2ccccc2[nH]1`, the cytotoxicity call is “inactive”.

As to `COc1ccc(S(=O)(=O)Nc2ccc3c(c2)C(=O)N([C@@H](C)CO)C[C@@H](C)[C@@H](CN(C)Cc2ccccc2)OCCCC[C@@H](C)O3)cc1`, the cytotoxicity call is “inactive”.

Take `COc1ccc(NC(=O)Nc2ccc3c(c2)C(=O)N([C@@H](C)CO)C[C@@H](C)[C@@H](CN(C)Cc2ccc(-c4ccccc4)cc2)O3)cc1`: the cytotoxicity call was “active”.

Regarding `O=C1CCOC[C@@H]2CCCN12`, the cytotoxicity call was “inactive”.

On to `C[C@@H]1CCCCO[C@H](CN(C)C(=O)c2ccccc2)[C@@H](C)CN([C@H](C)CO)C(=O)c2cc(NC(=O)Cc3ccccc3)ccc2O1`, for which the cytotoxicity call is “inactive”.

For `CN(C)CCC(c1ccc(Cl)cc1)c1ccccn1.O=C(O)C=CC(=O)O` (stereo not given), the cytotoxicity call was “active”.

For `C[C@@H]1CCCCO[C@H](CN(C)C(=O)Nc2ccc(F)cc2)[C@H](C)CN([C@@H](C)CO)C(=O)c2cc(NC(=O)Nc3ccc4c(c3)OCO4)ccc2O1`, the cytotoxicity call is “inactive”.

As to `O=C(C[C@@H]1CC=CCCC(=O)OC[C@@H](Cc2c[nH]c3ccccc23)NC1=O)N[C@H](CO)Cc1ccccc1`, the cytotoxicity call is “inactive”.

With `C[C@H](CO)N1C[C@H](C)[C@@H](CN(C)Cc2ccc(-c3ccccc3)cc2)Oc2ccc(NS(=O)(=O)c3ccccc3)cc2C1=O`, the cytotoxicity call was “inactive”.

Regarding `Cc1ccc(S(=O)(=O)N(C)C[C@@H]2Oc3ccc(NS(=O)(=O)c4c(C)noc4C)cc3C(=O)N([C@H](C)CO)C[C@H]2C)cc1`, the cytotoxicity call was “inactive”.

As to `C[C@@H]1CN([C@H](C)CO)C(=O)c2cccc(NC(=O)Nc3ccc(F)cc3)c2O[C@@H]1CN(C)CC1CCCCC1`, the cytotoxicity call was “inactive”.

With `COc1ccc(S(=O)(=O)Nc2ccc3c(c2)C(=O)N([C@H](C)CO)C[C@@H](C)[C@@H](CN(C)C(=O)CCC(F)(F)F)OCCCC[C@@H](C)O3)cc1`, the cytotoxicity call is “inactive”.

Consider `C[C@@H]1CCCCO[C@H](CN(C)Cc2ccc(Cl)c(Cl)c2)[C@@H](C)CN([C@H](C)CO)C(=O)c2cc(NC(=O)NC3CCCCC3)ccc2O1`, for which the cytotoxicity call is “inactive”.

With `O=C(C[C@@H]1CC[C@@H](NC(=O)CN2CCOCC2)[C@H](CO)O1)NCc1cccc(F)c1`, the cytotoxicity call was “inactive”.

`C[C@@H]1CN([C@@H](C)CO)C(=O)c2cc(NC(=O)Nc3ccccc3)ccc2O[C@@H](C)CCCCO[C@H]1CN(C)S(=O)(=O)c1ccc(Cl)cc1`: the cytotoxicity call was “active”.

Consider `C[C@@H]1CN([C@H](C)CO)C(=O)c2ccccc2-c2ccccc2CO[C@H]1CN(C)C(=O)Nc1cccc(Cl)c1Cl`, for which the cytotoxicity call was “inactive”.

Take `C[C@@H]1CN([C@H](C)CO)C(=O)c2cc(NC(=O)c3ccncc3)ccc2O[C@@H]1CN(C)Cc1ccc2c(c1)OCO2`: the cytotoxicity call is “inactive”.

`C[C@@H]1CN([C@H](C)CO)C(=O)c2cc(NC(=O)Nc3ccc(C(F)(F)F)cc3)ccc2O[C@@H](C)CCCCO[C@@H]1CN(C)Cc1ccc(C(F)(F)F)cc1`: the cytotoxicity call is “inactive”.

As for `Cc1ccc(S(=O)(=O)Nc2ccc3c(c2)C(=O)N([C@H](C)CO)C[C@@H](C)[C@H](CN(C)Cc2ccc4c(c2)OCO4)OCCCC[C@@H](C)O3)cc1`, the cytotoxicity call is “inactive”.

On to `O=C1O[C@@H](c2ccccc2)[C@@H](c2ccccc2)N2[C@@H](c3ccccc3OCCO)[C@]3(C(=O)Nc4ccc(C#CC5=CCCCC5)cc43)[C@@H](C(=O)N3CCCCCCC3)[C@H]12`, for which the cytotoxicity call was “active”.

On to `Cl.N#Cc1ccc2[nH]cc(CCCCN3CCN(c4ccc5oc(C(N)=O)cc5c4)CC3)c2c1`, for which the cytotoxicity call is “active”.

On to `C[C@H](CO)N1C[C@H](C)[C@H](CN(C)Cc2ccccc2)Oc2ccc(NC(=O)Nc3cccc4ccccc34)cc2CC1=O`, for which the cytotoxicity call was “active”.

With `O=C(O)c1ccc(O)cc1O`, the cytotoxicity call is “inactive”.

Turning to `C[C@@H]1CN([C@H](C)CO)C(=O)Cc2cc(NC(=O)Nc3ccc(C(F)(F)F)cc3)ccc2O[C@H]1CN(C)Cc1ccc2c(c1)OCO2`, the cytotoxicity call is “inactive”.

Turning to `C[C@@H]1CCCCO[C@H](CN(C)Cc2ccc(C(F)(F)F)cc2)[C@H](C)CN([C@H](C)CO)C(=O)c2cc(NC(=O)c3ccccc3)ccc2O1`, the cytotoxicity call was “inactive”.

Take `C[C@@H]1CCCCO[C@H](CN(C)S(=O)(=O)c2ccc(Cl)cc2)[C@@H](C)CN([C@H](C)CO)C(=O)c2cc(NC(=O)NC3CCCCC3)ccc2O1`: the cytotoxicity call was “inactive”.

With `C[C@@H]1CCCCO[C@@H](CN(C)S(C)(=O)=O)[C@H](C)CN([C@@H](C)CO)C(=O)c2cc(NC(=O)Nc3ccc(C(F)(F)F)cc3)ccc2O1`, the cytotoxicity call was “inactive”.

As for `NC(Cn1ccc(=O)c(O)c1)C(=O)O` (stereo not given), the cytotoxicity call was “active”.

Take `Cc1noc(C)c1S(=O)(=O)Nc1cccc2c1O[C@@H](CN(C)S(=O)(=O)c1cccs1)[C@@H](C)CN([C@@H](C)CO)C2=O`: the cytotoxicity call was “inactive”.

For `C[C@H](CO)N1C[C@H](C)[C@@H](CN(C)C(=O)C2CCOCC2)Oc2cc(C#Cc3ccncc3)ccc2S1(=O)=O`, the cytotoxicity call is “inactive”.

In the case of `C[C@H](CO)N1C[C@H](C)[C@H](CN(C)S(=O)(=O)c2ccc(Cl)cc2)Oc2ccc(NC(=O)Cn3cnnn3)cc2CC1=O`, the cytotoxicity call was “inactive”.

Turning to `C[C@@H]1CN([C@@H](C)CO)C(=O)c2cccc(NC(=O)C3CCCCC3)c2O[C@H]1CN(C)C(=O)Nc1cccc2ccccc12`, the cytotoxicity call is “inactive”.

Regarding `Cc1ccc(S(=O)(=O)Nc2ccc3c(c2)CC(=O)N([C@@H](C)CO)C[C@@H](C)[C@@H](CN(C)Cc2ccc(-c4ccccc4)cc2)O3)cc1`, the cytotoxicity call was “active”.

Take `C[C@H]1CN([C@@H](C)CO)C(=O)Cc2cc(NC(=O)Nc3cccc4ccccc34)ccc2O[C@@H]1CN(C)Cc1ccccc1`: the cytotoxicity call was “inactive”.

On to `C[C@H](CO)N1C[C@H](C)[C@@H](CN(C)C(=O)Nc2ccc(C(F)(F)F)cc2)Oc2c(NC(=O)Nc3ccc(C(F)(F)F)cc3)cccc2C1=O`, for which the cytotoxicity call is “active”.

Consider `CCO[C@@H]1OC(C(=O)N2CCN(Cc3ccc4c(c3)OCO4)CC2)=C[C@H](C)[C@H]1CCCOC(=O)NCCCCCC(=O)NO`, for which the cytotoxicity call is “inactive”.

In the case of `C[C@@H]1CN([C@H](C)CO)C(=O)c2cc(NC(=O)Cc3cn(C)c4ccccc34)ccc2O[C@@H]1CN(C)Cc1ccc(-c2ccccc2)cc1`, the cytotoxicity call is “inactive”.

As to `C[C@@H]1CN([C@H](C)CO)C(=O)CCCn2cc(nn2)CO[C@@H]1CN(C)C(=O)Nc1ccc2c(c1)OCCO2`, the cytotoxicity call is “inactive”.

On to `COc1ccc(S(=O)(=O)N(C)C[C@H]2Oc3ccc(NS(=O)(=O)c4ccc(F)cc4)cc3CC(=O)N([C@H](C)CO)C[C@@H]2C)cc1`, for which the cytotoxicity call was “inactive”.

With `C[C@@H]1CN([C@H](C)CO)C(=O)c2cc(NS(=O)(=O)c3ccc(F)cc3)ccc2O[C@@H](C)CCCCO[C@H]1CN(C)Cc1ccc(Cl)c(Cl)c1`, the cytotoxicity call is “inactive”.

Consider `O=C(CN1CCOCC1)N[C@H]1CC[C@H](CCn2cc(C3CCCC3)nn2)O[C@@H]1CO`, for which the cytotoxicity call is “inactive”.

Turning to `C[C@H]1CN([C@@H](C)CO)C(=O)c2cc(NS(=O)(=O)c3ccc(F)cc3)ccc2O[C@@H]1CN(C)S(=O)(=O)c1ccc(F)cc1`, the cytotoxicity call was “inactive”.

Turning to `COc1ccc(S(=O)(=O)Nc2ccc3c(c2)C(=O)N([C@@H](C)CO)C[C@@H](C)[C@@H](CN(C)Cc2ccc(Oc4ccccc4)cc2)O3)cc1`, the cytotoxicity call was “active”.

In the case of `C[C@H](CO)N1C[C@H](C)[C@@H](CN(C)S(=O)(=O)c2ccc(-n3cccn3)cc2)OCc2cn(nn2)CCCC1=O`, the cytotoxicity call was “inactive”.

Consider `CC(C)CC#Cc1ccc2c(c1)O[C@H](CN(C)CC1CCOCC1)[C@@H](C)CN([C@H](C)CO)S2(=O)=O`, for which the cytotoxicity call was “inactive”.

Turning to `C[C@@H]1CCCCO[C@H](CN(C)Cc2ccc(C(F)(F)F)cc2)[C@@H](C)CN([C@H](C)CO)C(=O)c2cc(NC(=O)Nc3ccccc3)ccc2O1`, the cytotoxicity call was “inactive”.

With `COC1=CC(=O)c2ccccc2C1=O`, the cytotoxicity call was “inactive”.

As to `C=CCN1C(=O)[C@@]2(O[C@@H](CCO)[C@H]([Si](C)(C)c3ccc(OC)cc3)[C@H]2C)c2cc(N(C=O)c3ccccc3)ccc21`, the cytotoxicity call is “active”.

In the case of `C[C@@H]1CN([C@@H](C)CO)C(=O)c2cc(NC(=O)Cn3cnnn3)ccc2O[C@H]1CN(C)C(=O)Nc1cccc2ccccc12`, the cytotoxicity call is “inactive”.
